Source: PubChem BioAssay (NCI)
Compounds without any hit were thinned out: in the full panel of roughly 83,000, 20% have a hit.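 Compound tested at a single concentration for 48 hours in 96-well plates; a percent growth value below 10 was scored as active.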 Unmarked numbers belong to inactive results. The source made the active and inactive calls.

Assays:
Assay in all cases: NCI-60 one-dose screen, 48 h (100 = growth as untreated, 0 = no growth, -100 = all killed)
NCI-H226 lung = conditions: 10 µM
NCI-H322M lung = conditions: 10 µM unless noted
HOP-62 NSCLC = conditions: 10 µM unless noted
NCI-H460 lung = conditions: 10 µM unless noted
HOP-92 NSCLC = conditions: 10 µM unless noted
NCI-H522 lung = conditions: 10 µM
A549/ATCC NSCLC = conditions: 10 µM unless noted
786-0 renal = conditions: 10 µM unless noted
MALME-3M melanoma = conditions: 10 µM unless noted
MDA-MB-231 breast = conditions: 10 µM unless noted
RXF 393 renal = conditions: 10 µM unless noted
SF-268 CNS = conditions: 10 µM unless noted
SF-295 CNS = conditions: 10 µM unless noted
SF-539 CNS = conditions: 10 µM unless noted
UACC-257 melanoma = conditions: 10 µM unless noted
M14 melanoma = conditions: 10 µM unless noted
DU-145 prostate = conditions: 10 µM unless noted
K-562 leukemia = conditions: 10 µM unless noted
COLO 205 colon = conditions: 10 µM unless noted

| Compound | growth (NCI-H226 lung) | growth (NCI-H322M lung) | growth (HOP-62 NSCLC) | growth (NCI-H460 lung) | growth (HOP-92 NSCLC) | growth (NCI-H522 lung) | growth (A549/ATCC NSCLC) | growth (786-0 renal) | growth (MALME-3M melanoma) | growth (MDA-MB-231 breast) | growth (RXF 393 renal) | growth (SF-268 CNS) | growth (SF-295 CNS) | growth (SF-539 CNS) | growth (UACC-257 melanoma) | growth (M14 melanoma) | growth (DU-145 prostate) | growth (K-562 leukemia) | growth (COLO 205 colon) |
| --- | --- | --- | --- | --- | --- | --- | --- | --- | --- | --- | --- | --- | --- | --- | --- | --- | --- | --- | --- |
| c1ccc2c(c1)oc1cc3c(cc12)nnc1cccn13 | 98.5% | 90.9% | 116% | 112% | 120% | 96.7% | 97.1% | 121% | 93.8% | 101% | 127% | 105% | 101% | 95.1% | 95.7% | 98.7% |  |  |  |
| O=C1/C(=C/c2ccc(F)cc2)CN(Cc2cn(CCNc3ccnc4cc(Cl)ccc34)nn2)C/C1=C\c1ccc(F)cc1 | -62.3% (active) | -0.345% (active) | -55.3% (active) | -42.8% (active) | -50.5% (active) | -75.4% (active) | -31.3% (active) | -66.2% (active) | -80.6% (active) | -39.7% (active) | -97.2% (active) | -80.2% (active) | -55.5% (active) | -78.5% (active) | -72.5% (active) | -49.7% (active) | 5.98% (active) | 5.23% (active) |  |
| COc1cc(C(F)(F)F)ccc1-c1cc(-c2ccc(F)cc2)n[nH]1 | 81.1% | 90.6% | 97.8% | 91.6% | 96.1% |  | 64.9% | 99.9% | 90.8% | 80.2% | 92.4% | 101% | 97.6% | 91.2% | 82.5% | 93.1% | 95.7% | 97.5% |  |
| Cn1c2ccc(Cl)cc2c2nn(C(=O)c3ccccc3)c(=O)nc21 | 93.7% | 106% | 101% | 105% |  | 101% | 113% | 113% |  | 106% | 98.9% | 104% |  | 99.9% | 128% | 98.9% | 114% | 110% | 123% |
| O=[N+]([O-])c1ccc(C=C2C(Cl)=C(Cl)C(Cl)=C2Cl)cc1 | 62.7% | 121% | 78.3% | 90.6% |  | 46.1% | 92.1% | 19.8% | 108% | 74.8% | 0.914% (active) | 55.1% | 86.3% | 75.8% | 67.7% | 36.9% | 73% | 7.31% (active) | 54% |
| COc1ccc2c(c1)c(=O)oc1c(C)c(OCC(C)=O)ccc12 | 104% | 105% | 118% | 103% |  | 89.7% | 85.1% | 101% | 112% | 114% | 103% | 85.6% | 93.9% | 94.3% | 96.2% | 112% | 86.8% | 102% | 128% |
| COc1ccc(NC(=O)COc2ccccc2)c(C(N)=O)c1 | 71.6% | 59.3% | 20.3% | 11.2% |  | 6.28% (active) | 24.8% | 35.2% |  | 44.1% | 2.95% (active) | 50.7% | 13.3% | -46.8% (active) | 61.7% | 3.47% (active) | 23% | 9.36% (active) | -12.1% (active) |
| Cn1c2ccccc2c2nn(C(=O)c3ccccc3)c(=O)nc21 | 96.2% | 99.6% | 115% | 105% |  | 99% | 116% | 107% |  | 120% | 101% | 111% | 98.2% | 106% | 118% | 104% | 118% | 112% | 118% |
| Cc1ccc(N(CSc2ccc(Cl)cc2)CSc2ccc(Cl)cc2)cc1 | 71.9% | 64.1% |  | 14.3% | 56.8% | 39.3% | 28.5% | 51.5% | 69.1% | 18.4% | 91.4% | 25% | 11.3% | 16.1% | 88.9% | 57.8% | 44.8% |  | 118% |
| CCSc1nnc2c3cc(Br)ccc3n(C)c2n1 | 93.6% | 101% | 82.7% | 102% |  | 99.5% | 102% | 102% |  | 93.3% | 116% | 107% | 93.7% | 106% | 105% | 98.4% | 119% | 118% |  |
| O=c1ccc2ccccc2o1 | 102% | 115% | 108% | 114% |  | 94.3% | 94% | 105% | 110% | 100% | 116% | 102% | 97.7% | 102% | 101% | 104% | 112% | 112% | 114% |
| COc1c(Cl)ccc2c(-c3nc4cc(Cl)c(F)cc4s3)cc(=O)oc12 | 94.8% | 106% | 86.6% | 99.2% |  | -78.2% (active) | 78% | -43.3% (active) |  | 65% | 92.3% | 29.5% | 97.7% | 90% | 91.6% | 95.5% | 97.1% | 64.9% | 124% |
| COc1cc(NC(=O)COc2ccccc2)c(C(N)=O)cc1OC | 76.5% | 40.1% | 30.5% | 7.91% (active) |  | -9.94% (active) | 20.5% | 44.4% |  | 51.2% | 6.01% (active) | 53.4% | 7.73% (active) | -23.9% (active) | 51.3% | 16.8% | 23.6% | 7.84% (active) | 8.28% (active) |
| CN1CCc2c(Sc3ccc(C(=O)NO)cc3)c3ccccc3n2C1 | 62.1% | 67.8% | 66.8% | 40.3% | 52.6% |  | 52.1% | 75.3% | 42.4% | 8.01% (active) | 52.5% | 35.9% | 40.6% | 17.1% | 14.1% | 38.1% | 36.8% | 28.2% |  |
| O=C(Nc1ccccc1O)c1ccc(NS(=O)(=O)c2cccc3cccnc23)cc1 | 50.3% | 48.3% | 38.3% | 40.2% |  | 37.7% | 51.1% | 71.9% |  | 64% | 69.8% | 44% | 62.9% | 41.4% | 26.8% | 41.1% | 49.1% | 23.8% | 47.8% |
| Cc1ccc(C(=O)Nc2ccccc2N)cc1 | 74.5% | 71.6% | 92.2% | 66% |  | 70% | 90.8% | 75.4% |  | 69.7% | 84.6% | 69.6% | 62.5% | 68.1% | 68% | 77.5% | 73.5% | 62.5% | 94.6% |
| COC(=O)c1ccc(C(=O)Nc2ccccc2N)cc1 | 73.9% | 66.5% | 95% | 63.3% |  | 75.1% | 94.7% | 80.8% |  | 67.3% | 86.8% | 65.4% |  | 64.9% | 75.7% | 83.3% | 80.2% | 73.3% | 106% |
| CN1CCn2c(c(Sc3ccc(C(=O)NO)cc3)c3ccccc32)C1=O | -8.32% (active) | 53% | 21.3% | 20.4% |  | -97.3% (active) | 62% | 39.8% | 63.6% | -15.2% (active) | -14.4% (active) | -34.9% (active) | -1.68% (active) | -90.8% (active) | -9.93% (active) | -37.7% (active) | 36.3% |  | 1.64% (active) |
